# Values joined by “and” are separate entries in the source; they are usually repeats but may differ in a detail not shown here. Equal values may be shown once. About 610 (9.5%) of roughly 6,400 compounds were called active. What follows is part of a selection rich in actives, with near analogues and random picks from the rest. Unmarked numbers belong to inactive results. Cut-off read from the data, not from the text of the source: active = activity change below about -70%; inconclusive = no clear call, values can overlap the other calls; inactive = above that.
# Experiment: Toxoplasma gondii ME49Luc growth in HeLa cells, luciferase, no IFN-y, primary screen (AID 1259421)
# Conditions: T. gondii ME49Luc in HeLa, 72 h, stronger effect = lower value, concentration not given here
row,Compound,"activity change, negative = inhibition"
1,CC(=O)O[C@H]1Cc2ccccc2N(C(N)=O)c2ccccc21,8.82%
2,NC1CCN(c2c(F)cc3c(=O)c(C(=O)O)cn(C4CC4)c3c2Cl)C1 (stereo not drawn),-79.3% (active)
3,COc1cc([C@@H]2c3cc4c(cc3[C@H](O)[C@H]3COC(=O)[C@H]23)OCO4)cc(OC)c1OC,-64.9%
4,Nc1cc(C(F)(F)F)c(-c2cc(N3CCOCC3)nc(N3CCOCC3)n2)cn1,-70.3% (active)
5,O=C(c1ccc2nccnc2c1)N1CCCCC1,3.08%
6,CC(=O)O/N=C1/C(=O)N(Cc2cc(Cl)ccc2Cl)c2ccc(Cl)cc21,-78.1% (active)
7,Cc1ccc(C(=O)Nc2ccc(Oc3cc4cnn(C)c4cc3-c3cn[nH]c3)c(F)c2)c(=O)n1-c1ccc(F)cc1,-82.1% (active)
8,C=C[C@@H]1C[C@]1(NC(=O)[C@@H]1C[C@@H](Oc2ncc(OC)c3ccc(Cl)cc23)CN1C(=O)[C@@H](NC(=O)OC(C)(C)C)C(C)(C)C)C(=O)NS(=O)(=O)C1CC1,-73.7% (active)
9,C=CC(=O)N1CCC[C@@H](n2nc(-c3ccc(Oc4ccccc4)cc3)c3c(N)ncnc32)C1,-76.1% (active)
10,O=C(N[C@H]1CCN(C(=O)c2cc(C(F)(F)F)cc(C(F)(F)F)c2)[C@H](Cc2ccc(Cl)cc2)C1)c1ccnc2ccccc12,25.3%
11,Cc1cc(-c2ncc(CC(=O)Nc3ccc(-c4cnccn4)cn3)cc2C)ccn1,5%
12,CCn1c(=O)c(-c2ccn[nH]2)cc2c(C)nc(N)nc21,-57.4%
13,Cc1cc(=O)c2c(O)c3c(O)cc(O)c4c5c(O)cc(O)c6c(O)c7c(=O)cc(C)c8c1c2c(c34)c(c65)c78,-7.43%
14,COc1ccc2oc(-c3ccccc3OC)cc(=O)c2c1,44.1%
15,C[C@]12OC(C[C@]1(O)CO)n1c3ccccc3c3c4c(c5c6ccccc6n2c5c31)CNC4=O,-87.7% (active)
16,Nc1nc(Nc2ccc3c(c2)CC[C@@H](N2CCCC2)CC3)nn1-c1cc2c(nn1)-c1ccccc1CCC2,-85.1% (active)
17,Clc1ccc(C(Cn2ccnc2)OCc2c(Cl)cccc2Cl)c(Cl)c1 (stereo not drawn),-52.5%
18,CS(=O)(=O)c1ccc(Cn2c3c(c4cc(F)cc(F)c42)CCCC3CC(=O)O)cc1 (stereo not drawn),1.13% and 1.18%
19,CC(=O)OCC(=O)[C@H]1CCC2C3CCC4=CC(=O)CC[C@]4(C)C3CC[C@@]21C (stereo partly drawn),0.487%
20,COc1c(-c2coc3cc4c(cc3c2=O)CC(O)C(C)(C)O4)ccc2c1C=CC(C)(C)O2 (stereo not drawn),-80% (active)
21,COc1cc2c(cc1OC)C(C(C(=O)N(CCc1ccc(OC)c(OC)c1OC)CCc1ccc(OC)c(OC)c1OC)c1ccccc1)=NCC2 (stereo not drawn),23.5%
22,OC1CCC(Nc2ncc3nc(Nc4c(F)cc(F)cc4F)n([C@H]4CCOC4)c3n2)CC1 (stereo partly drawn),-77.1% (active)
23,CCC[C@H](NC(=O)[C@@H]1[C@H]2CCC[C@H]2CN1C(=O)[C@@H](NC(=O)[C@@H](NC(=O)c1cnccn1)C1CCCCC1)C(C)(C)C)C(=O)C(=O)NC1CC1,-72.4% (active)
24,COC(=O)Nc1ccc(-c2nc(N3CCOCC3)c3cnn(C4CCN(C(=O)OC)CC4)c3n2)cc1,21.2%
25,COc1cc(N2CCC(N)CC2)ccc1Nc1ncc(Cl)c(-c2c[nH]c3ccccc23)n1,-81% (active)
26,CCOc1ccc(N=C(C)Nc2ccc(OCC)cc2)cc1,3.11%

row,Compound,"activity change, negative = inhibition"
1,CC(C)(C(=O)NCC(F)(F)C(F)(F)F)C(=O)N[C@@H]1C(=O)Nc2ccccc2-c2ccccc21,-88.1% (active)
2,CC(=O)N[C@H]1[C@H]([C@H](O)[C@H](O)CO)OC(C(=O)O)=C[C@@H]1N=C(N)N,10.9%
3,C/C=C/C/C=C/CCC(=O)[C@H]1O[C@H]1C(N)=O,20.9%
4,C[C@H]1O[C@@H](n2cc(F)c(=O)[nH]c2=O)[C@H](O)[C@@H]1O,-95% (active)
5,CC(C)ON([C@@H](C(=O)NO)C(C)C)S(=O)(=O)c1ccc(-c2ccccc2)cc1,-87.2% (active)
6,O=C1c2cccc(O)c2C(=O)c2c(O)cc(CO)cc21,-11.5%
7,COC1C(O)[C@@H](O)C(O)C(O)[C@H]1O (stereo partly drawn),4.8%
8,C[C@@H](NCCc1ccc(O)cc1)[C@@H](O)c1ccc(O)cc1,24.4%
9,C=C1/C(=C\C=C2/CCC[C@]3(C)[C@@H]([C@H](C)CC[C@@H](O)C(C)C)CC[C@@H]23)C[C@@H](O)C[C@@H]1O,3.62%
10,COC(=O)C[C@H]1C(C)(C)C(=O)[C@@H]2CC3=C4CC(=O)O[C@@H](c5ccoc5)[C@]4(C)CCC3[C@@]1(C)C2=O (stereo partly drawn),-15.9%
11,CC1CC2C3CC(F)C4=CC(=O)C=CC4(C)C3(F)C(O)CC2(C)C1(CC(=O)CO)C(=O)SCF (stereo not drawn),-4.39%
12,N=C(CC(O)COc1ccccc1-c1ccccc1)N1CCCCC1 (stereo not drawn),10.7%
13,C[C@@H]1CC[C@]2(C(=O)O)CC[C@]3(C)C(=CCC4[C@@]5(C)CC[C@H](O)C(C)(C)C5CC[C@]43C)C2[C@H]1C (stereo partly drawn),8.22%
14,CN(C)Cc1cccc(N=C(c2ccccc2)c2c(O)[nH]c3cc(C(N)=O)ccc23)c1,9.28% and -68.3%
15,CC(=O)NC[C@H]1CN(c2ccc(N3CCN(C(=O)CO)CC3)c(F)c2)C(=O)O1,6.07%
16,CC(C)(C)NCC(O)COc1cccc2c1C[C@H](O)[C@H](O)C2 (stereo partly drawn),4.27%
17,c1ccc(C(NCCNC(c2ccccc2)c2ccccc2)c2ccccc2)cc1,-24.5% and -4.76%
18,O=C1NCCc2[nH]c(-c3ccncc3)cc21,-75.8% (active)
19,C[C@]12CC[C@@H]3c4ccc(O)cc4CC[C@H]3[C@@H]1CC[C@@H]2O,-81.4% (active) and -83.1% (active)
20,O[C@@H]1[C@H](O)[C@@H](CCl)O[C@H]1n1cnc2c(NC3CC4CCC3C4)ncnc21 (stereo partly drawn),20.5%
21,O=c1c2c(c1=O)N(CCP(=O)(O)O)CCCN2,4.23%
22,O=C(Cc1ccccc1)Nc1nc2ccc(Cl)cc2c2nc(-c3ccco3)nn12,2.82% and 3.45%
23,COc1cc(OC2CCN(C)CC2)ccc1Nc1ncc2c(n1)n(C1CCCC1)c(=O)n2C,-32%
24,CC1(C)CC1C(=O)N/C(=C\CCCCSCC(N)C(=O)O)C(=O)O (stereo not drawn),8.4%
25,CCC[C@@H](N[C@@H](C)C(=O)N1[C@@H](C(=O)O)C[C@@H]2CCCC[C@@H]21)C(=O)OCC,10.1%
26,OCCn1cc(-c2ccc3c(c2)CC/C3=N\O)c(-c2ccncc2)n1,-63.9% and -44.3%

row,Compound,"activity change, negative = inhibition"
1,NC(N)=NCCC[C@H](N)C(=O)NCC(=O)N[C@@H](CC(=O)O)C(=O)N[C@@H](CO)C(=O)O,12.1%
2,COc1ccc(Nc2ccn(-c3ccccc3)n2)cc1,404%
3,CCOC(=O)c1c(C)[nH]c2ccc3c(c12)CN1CCc2cc(OC)ccc2C1O3 (stereo not drawn),5.91%
4,C=CC(=O)Nc1cccc(Oc2nc(Nc3ccc(N4CCN(C)CC4)cc3OC)ncc2Cl)c1,-35.2%
5,C=C[C@@](C)(/C=C/c1ccc(O)cc1)CCC=C(C)C,11.8%
6,COC(=O)C1=C(C)NC(C)=C(C(=O)O[C@H]2CCN(Cc3ccccc3)C2)[C@H]1c1cccc([N+](=O)[O-])c1,0.473%
7,COc1ccc(C(=O)CCC(=O)O)c2ccccc12,2.31%
8,Cc1ccc(C(=O)Nc2ccc(CN3CCN(C)CC3)c(C(F)(F)F)c2)cc1C#Cc1cnc2[nH]ncc2c1,-89.3% (active)
9,CCOCc1nc2c(N)nc3ccccc3c2n1CC(C)(C)O,18.1%
10,CN(C)C(=O)c1ccc(S(=O)(=O)c2ccc(NC(=O)C(C)(O)C(F)(F)F)c(Cl)c2)cc1 (stereo not drawn),-6.06%
11,CC(=O)c1ccc2c(c1)[C@H](NC(=O)c1ccc(F)c(Cl)c1)[C@H](O)C(C)(C)O2,-1.26%
12,COc1cc(OC)c2c(OC)c(-c3ccc4c(c3)OCO4)c(=O)oc2c1,-77.7% (active)
13,CC1(C)C2CC[C@]3(C)C(C(=O)C=C4[C@@H]5C[C@@](C)(C(=O)O)CC[C@]5(C)CC[C@]43C)[C@@]2(C)CC[C@@H]1OC(=O)CCC(=O)O (stereo partly drawn),6.36%
14,Cc1cc(OCC(=O)O)cc(C)c1Cc1ccc(O)c(C(C)C)c1,1.47%
15,O=Cc1ccccc1O[C@@H]1O[C@H](CO)[C@H](O)[C@@H](O)[C@H]1O,4.65%
16,COC(=O)Nc1nc2ccc(C(=O)c3ccc(F)cc3)cc2[nH]1,-64.8%
17,CCNC(=O)CCC/C=C\C[C@@H]1[C@@H](/C=C/C(O)CCc2ccccc2)[C@H](O)C[C@@H]1O (stereo partly drawn),8.47%
18,C=CCN1CCCC1CNC(=O)c1cc2[nH]nnc2cc1OC (stereo not drawn),3.75%
19,COc1ccc(-c2cnc3c(-c4cccc5ncccc45)cnn3c2)cc1,2.75%
20,CNCCn1c(=O)c2cc(OC)c(OC)cc2c2cnc3cc4c(cc3c21)OCO4,-94.2% (active)
21,CC(=O)OCC(=O)[C@@]1(O)CCC2C3CCC4=CC(=O)CC[C@]4(C)C3[C@@H](O)C[C@@]21C (stereo partly drawn),-6.4% and -14.3%
22,CCC[C@@H]1C[C@@H](C(=O)NC(C(C)Cl)[C@H]2O[C@H](SC)[C@H](O)[C@@H](O)[C@H]2O)N(C)C1 (stereo partly drawn),-1.81% and 9.35%
23,N#Cc1cc(I)c(O)c([N+](=O)[O-])c1,10.2%
24,O=c1[nH]c(=O)n([C@H]2CC(O)[C@@H](CO)O2)cc1C(F)(F)F (stereo partly drawn),7.06%
25,C[C@H](NC(=O)/C(C#N)=C/c1cccc(Br)n1)c1ccccc1,-73.9% (active)
26,NC1=N[C@@]2(c3cc(NC(=O)c4ccc(F)cn4)ccc3F)COC[C@@H]2CS1,-4.81%

# From PubChem BioAssay AID1259421 (Broad Institute, 2018)
